Measurements reported in the supplement of paper PMC6411743.
± gives the standard deviation of the averaged measurements. The full data set covers some 5,400 targets. This sample favours those with the largest changes.

Compound: Nc1nc2c(ncn2[C@@H]2O[C@H](COP(=O)(O)OP(=O)(O)OP(=O)(O)O)[C@@H](O)[C@H]2O)c(=O)[nH]1 [guanosine triphosphate]
Test: NP40-soluble protein abundance relative to vehicle (solubility fold change) (ratio); higher = more soluble protein in presence of GTP
Outline: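 Crude Jurkat lysate, prepared by Dounce homogenisation, was exposed to eight concentrations from 0.1 to 10 mM for 10 min at room temperature and then 3 min at 37 °C. Solubilisation used 0.8% NP40 with benzonase for 60 min at 4 °C, followed by ultracentrifugation and TMT labelling of the supernatant for LC-MS/MS. After vsn normalisation of intensities, each value is the fold change against the detergent-processed vehicle within each replicate, across three independent experiments.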

UniProt P62879, sequence (P62879 whole entry): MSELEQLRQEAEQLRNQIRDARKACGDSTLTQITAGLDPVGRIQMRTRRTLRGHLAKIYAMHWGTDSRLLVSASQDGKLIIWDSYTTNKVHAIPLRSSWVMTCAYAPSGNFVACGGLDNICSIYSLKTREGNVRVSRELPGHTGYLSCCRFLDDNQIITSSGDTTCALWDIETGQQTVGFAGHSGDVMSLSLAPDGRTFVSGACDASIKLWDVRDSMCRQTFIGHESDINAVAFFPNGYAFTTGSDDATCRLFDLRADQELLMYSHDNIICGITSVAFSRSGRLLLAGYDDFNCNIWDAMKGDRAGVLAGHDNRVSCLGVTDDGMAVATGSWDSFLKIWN
UniProt Q6NUK1, sequence (Q6NUK1 whole entry): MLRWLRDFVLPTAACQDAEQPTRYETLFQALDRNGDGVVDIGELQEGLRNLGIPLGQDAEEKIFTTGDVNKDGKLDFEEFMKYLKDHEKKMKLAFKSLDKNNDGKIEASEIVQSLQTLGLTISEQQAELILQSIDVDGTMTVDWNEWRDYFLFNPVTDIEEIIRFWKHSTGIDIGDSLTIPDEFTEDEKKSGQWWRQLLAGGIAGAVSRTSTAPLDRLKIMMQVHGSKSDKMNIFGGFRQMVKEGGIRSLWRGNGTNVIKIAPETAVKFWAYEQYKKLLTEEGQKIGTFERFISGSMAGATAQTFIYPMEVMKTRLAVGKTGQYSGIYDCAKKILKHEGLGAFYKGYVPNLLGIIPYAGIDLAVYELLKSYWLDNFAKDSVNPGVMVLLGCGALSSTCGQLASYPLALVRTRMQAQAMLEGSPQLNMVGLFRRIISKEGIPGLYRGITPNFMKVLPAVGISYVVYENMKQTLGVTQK
UniProt Q16864, sequence (Q16864 whole entry): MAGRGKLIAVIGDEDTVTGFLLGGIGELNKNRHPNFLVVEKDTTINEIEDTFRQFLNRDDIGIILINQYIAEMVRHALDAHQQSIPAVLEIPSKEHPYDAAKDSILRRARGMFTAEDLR
UniProt Q12802, sequence (Q12802 whole entry): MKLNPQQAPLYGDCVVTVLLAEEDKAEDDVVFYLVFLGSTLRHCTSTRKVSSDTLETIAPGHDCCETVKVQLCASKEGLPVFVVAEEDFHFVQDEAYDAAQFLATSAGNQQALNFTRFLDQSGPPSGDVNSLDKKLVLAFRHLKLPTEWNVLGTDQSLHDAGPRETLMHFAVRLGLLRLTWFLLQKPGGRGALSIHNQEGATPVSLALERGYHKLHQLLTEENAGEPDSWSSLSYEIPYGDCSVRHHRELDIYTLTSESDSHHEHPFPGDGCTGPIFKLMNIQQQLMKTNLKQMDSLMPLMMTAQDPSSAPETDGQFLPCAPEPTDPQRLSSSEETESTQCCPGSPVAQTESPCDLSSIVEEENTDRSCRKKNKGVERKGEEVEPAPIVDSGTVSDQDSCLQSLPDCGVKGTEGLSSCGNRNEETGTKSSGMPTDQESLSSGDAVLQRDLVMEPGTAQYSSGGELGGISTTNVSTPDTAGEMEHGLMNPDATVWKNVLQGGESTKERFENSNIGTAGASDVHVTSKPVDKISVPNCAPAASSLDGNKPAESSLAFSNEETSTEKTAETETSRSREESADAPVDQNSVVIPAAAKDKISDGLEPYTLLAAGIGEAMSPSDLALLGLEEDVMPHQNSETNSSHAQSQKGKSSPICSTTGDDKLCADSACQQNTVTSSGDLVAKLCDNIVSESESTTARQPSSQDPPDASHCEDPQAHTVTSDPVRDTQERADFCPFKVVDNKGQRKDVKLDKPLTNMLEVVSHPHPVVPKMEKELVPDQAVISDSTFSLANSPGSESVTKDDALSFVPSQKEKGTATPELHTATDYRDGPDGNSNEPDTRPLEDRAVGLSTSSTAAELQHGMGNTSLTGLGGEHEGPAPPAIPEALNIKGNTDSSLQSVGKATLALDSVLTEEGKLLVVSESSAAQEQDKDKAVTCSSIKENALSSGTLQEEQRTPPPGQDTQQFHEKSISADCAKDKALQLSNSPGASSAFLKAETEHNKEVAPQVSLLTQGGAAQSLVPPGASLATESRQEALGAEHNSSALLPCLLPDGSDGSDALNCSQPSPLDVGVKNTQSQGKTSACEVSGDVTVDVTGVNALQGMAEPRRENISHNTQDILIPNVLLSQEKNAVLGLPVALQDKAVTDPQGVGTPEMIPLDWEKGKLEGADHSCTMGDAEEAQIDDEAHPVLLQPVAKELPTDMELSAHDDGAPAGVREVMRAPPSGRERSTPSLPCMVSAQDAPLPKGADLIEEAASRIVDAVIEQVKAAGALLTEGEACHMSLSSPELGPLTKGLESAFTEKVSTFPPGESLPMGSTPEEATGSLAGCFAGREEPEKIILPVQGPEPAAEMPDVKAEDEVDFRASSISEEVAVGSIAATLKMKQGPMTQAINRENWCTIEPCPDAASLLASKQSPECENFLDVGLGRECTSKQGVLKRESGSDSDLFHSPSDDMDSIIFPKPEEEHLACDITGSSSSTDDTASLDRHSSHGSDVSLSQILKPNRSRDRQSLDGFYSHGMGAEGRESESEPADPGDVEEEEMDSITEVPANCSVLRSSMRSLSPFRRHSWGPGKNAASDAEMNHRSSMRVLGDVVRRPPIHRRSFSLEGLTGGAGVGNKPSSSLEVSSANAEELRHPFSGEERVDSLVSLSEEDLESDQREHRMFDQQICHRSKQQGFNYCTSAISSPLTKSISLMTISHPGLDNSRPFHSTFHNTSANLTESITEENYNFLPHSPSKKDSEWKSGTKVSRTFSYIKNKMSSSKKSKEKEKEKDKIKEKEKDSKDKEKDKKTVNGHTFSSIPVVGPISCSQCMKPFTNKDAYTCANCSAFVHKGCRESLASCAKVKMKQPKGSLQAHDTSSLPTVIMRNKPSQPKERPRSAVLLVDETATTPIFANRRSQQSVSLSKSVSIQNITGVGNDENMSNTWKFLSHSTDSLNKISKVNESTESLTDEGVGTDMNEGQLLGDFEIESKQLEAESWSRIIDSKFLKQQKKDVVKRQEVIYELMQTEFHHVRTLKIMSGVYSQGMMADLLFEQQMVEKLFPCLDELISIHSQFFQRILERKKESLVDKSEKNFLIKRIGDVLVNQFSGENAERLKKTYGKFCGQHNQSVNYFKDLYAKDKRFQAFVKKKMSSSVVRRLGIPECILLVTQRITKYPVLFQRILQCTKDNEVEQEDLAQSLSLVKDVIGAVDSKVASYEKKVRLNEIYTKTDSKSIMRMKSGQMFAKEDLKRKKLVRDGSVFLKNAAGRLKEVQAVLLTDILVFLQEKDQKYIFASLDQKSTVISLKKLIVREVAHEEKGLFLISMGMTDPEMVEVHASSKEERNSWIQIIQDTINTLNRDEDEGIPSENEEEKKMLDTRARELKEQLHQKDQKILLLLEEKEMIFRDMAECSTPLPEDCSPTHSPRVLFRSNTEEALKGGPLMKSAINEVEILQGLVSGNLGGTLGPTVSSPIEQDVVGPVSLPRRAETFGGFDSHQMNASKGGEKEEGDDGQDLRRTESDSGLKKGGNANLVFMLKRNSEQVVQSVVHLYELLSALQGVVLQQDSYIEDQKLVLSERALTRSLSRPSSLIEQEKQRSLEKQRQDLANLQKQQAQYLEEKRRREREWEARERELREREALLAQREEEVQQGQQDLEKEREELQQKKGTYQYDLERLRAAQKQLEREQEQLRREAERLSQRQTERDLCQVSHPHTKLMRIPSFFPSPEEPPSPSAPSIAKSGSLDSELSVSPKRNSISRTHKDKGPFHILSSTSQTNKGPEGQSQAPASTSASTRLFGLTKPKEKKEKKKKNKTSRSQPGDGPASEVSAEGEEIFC
UniProt Q86W42, sequence (Q86W42 whole entry): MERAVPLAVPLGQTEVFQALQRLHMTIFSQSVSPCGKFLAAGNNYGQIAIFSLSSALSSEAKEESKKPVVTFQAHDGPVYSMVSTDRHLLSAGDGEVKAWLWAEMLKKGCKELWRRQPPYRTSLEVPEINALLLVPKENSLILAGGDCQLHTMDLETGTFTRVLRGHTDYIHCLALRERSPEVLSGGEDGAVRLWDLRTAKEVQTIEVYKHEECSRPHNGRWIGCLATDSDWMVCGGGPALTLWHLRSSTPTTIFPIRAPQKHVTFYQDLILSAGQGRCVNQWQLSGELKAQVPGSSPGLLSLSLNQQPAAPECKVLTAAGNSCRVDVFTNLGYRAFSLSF
UniProt Q8WUM4, sequence (Q8WUM4 whole entry): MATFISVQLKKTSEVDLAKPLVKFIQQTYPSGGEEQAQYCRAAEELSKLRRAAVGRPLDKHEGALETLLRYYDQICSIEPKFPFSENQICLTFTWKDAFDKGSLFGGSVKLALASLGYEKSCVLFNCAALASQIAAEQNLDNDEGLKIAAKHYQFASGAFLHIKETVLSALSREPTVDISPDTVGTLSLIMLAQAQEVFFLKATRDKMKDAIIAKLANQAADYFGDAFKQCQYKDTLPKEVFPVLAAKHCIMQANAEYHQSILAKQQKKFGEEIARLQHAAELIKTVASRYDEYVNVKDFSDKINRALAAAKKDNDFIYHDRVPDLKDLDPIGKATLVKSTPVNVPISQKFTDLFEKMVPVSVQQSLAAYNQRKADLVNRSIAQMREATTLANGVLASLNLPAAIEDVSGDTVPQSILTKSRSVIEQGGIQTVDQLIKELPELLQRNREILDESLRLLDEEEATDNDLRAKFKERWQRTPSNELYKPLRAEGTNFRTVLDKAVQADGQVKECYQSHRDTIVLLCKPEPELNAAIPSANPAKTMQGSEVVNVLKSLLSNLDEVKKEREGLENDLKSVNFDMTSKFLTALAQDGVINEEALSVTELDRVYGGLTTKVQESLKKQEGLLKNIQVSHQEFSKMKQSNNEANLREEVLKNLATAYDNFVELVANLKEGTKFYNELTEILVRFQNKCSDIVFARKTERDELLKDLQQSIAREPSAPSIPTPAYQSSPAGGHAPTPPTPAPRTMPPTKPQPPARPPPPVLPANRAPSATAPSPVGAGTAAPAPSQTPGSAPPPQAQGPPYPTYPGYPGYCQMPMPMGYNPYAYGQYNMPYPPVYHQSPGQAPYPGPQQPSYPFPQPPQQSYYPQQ
UniProt P84090, sequence (P84090 whole entry, looked up): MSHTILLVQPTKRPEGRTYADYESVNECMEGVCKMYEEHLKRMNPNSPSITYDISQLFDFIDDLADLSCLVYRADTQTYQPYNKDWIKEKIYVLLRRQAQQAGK

Target	NP40-soluble protein abundance (concentration: 0.1mM)	NP40-soluble protein abundance (concentration: 0.5mM)	NP40-soluble protein abundance (concentration: 1mM)	NP40-soluble protein abundance (concentration: 2mM)	NP40-soluble protein abundance (concentration: 4mM)	NP40-soluble protein abundance (concentration: 6mM)	NP40-soluble protein abundance (concentration: 8mM)	NP40-soluble protein abundance (concentration: 10mM)
UniProt Q12802|Q12802-2|Q12802-4	0.99 ± 0.12	1.01 ± 0.092	1.01 ± 0.099	1 ± 0.12	0.977 ± 0.11	1.04 ± 0.11	1.02 ± 0.1	1.02 ± 0.084
CUL4A (UniProt Q13619)	1.07 ± 0.041	1.09 ± 0.077	1.02 ± 0.045	1.03 ± 0.11	0.989 ± 0.09	0.987 ± 0.076	0.987 ± 0.061	0.934 ± 0.042
UniProt P84090	1.06 ± 0.1	1.02 ± 0.06	1.26 ± 0.18	1.34 ± 0.11	1.42 ± 0.16	1.54 ± 0.1	1.65 ± 0.14	1.95 ± 0.38
PDCD6IP (UniProt Q8WUM4)	0.945 ± 0.046	0.957 ± 0.053	0.943 ± 0.061	0.889 ± 0.075	0.873 ± 0.084	0.895 ± 0.064	0.904 ± 0.053	0.883 ± 0.07
SLC25A24 (UniProt Q6NUK1)	0.934 ± 0.055	0.93 ± 0.033	0.857 ± 0.039	0.854 ± 0.014	0.837 ± 0.026	0.845 ± 0.024	0.809 ± 0.061	0.817 ± 0.057
METTL3 (UniProt Q86U44)	0.967 ± 0.058	1.01 ± 0.061	0.969 ± 0.062	0.948 ± 0.076	0.911 ± 0.06	0.932 ± 0.058	0.92 ± 0.085	0.931 ± 0.063
UniProt Q8TDZ2|Q8TDZ2-4	1.01 ± 0.056	0.965 ± 0.069	0.946 ± 0.021	0.9475 ± 0.0091	0.9237 ± 0.0088	0.899 ± 0.019	0.921 ± 0.016	0.879 ± 0.058
UniProt Q16630|Q16630-2	1.16 ± 0.012	1.64 ± 0.098	1.95 ± 0.22	2.23 ± 0.3	2.49 ± 0.41	2.58 ± 0.45	2.71 ± 0.58	2.75 ± 0.56
UniProt Q13642-1|Q13642-4|Q13642-5	1.07 ± 0.16	1.09 ± 0.17	0.946 ± 0.13	0.921 ± 0.14	0.932 ± 0.12	0.911 ± 0.12	0.952 ± 0.093	0.915 ± 0.15
AARS2 (UniProt Q5JTZ9)	1.13 ± 0.043	1.02 ± 0.046	0.989 ± 0.052	0.998 ± 0.059	0.98 ± 0.06	0.948 ± 0.04	0.925 ± 0.03	0.925 ± 0.045
UniProt Q86V81	0.939 ± 0.019	0.943 ± 0.079	1.12 ± 0.036	1.25 ± 0.097	1.5 ± 0.047	1.73 ± 0.054	1.95 ± 0.1	2.52 ± 0.13
UniProt Q86W42|Q86W42-2	1.21 ± 0.14	1.35 ± 0.28	1.46 ± 0.27	1.87 ± 0.52	2.27 ± 0.61	2.29 ± 0.68	2.26 ± 0.54	2.31 ± 0.65
UniProt Q7Z7K6|Q7Z7K6-3	1.09 ± 0.035	1.08 ± 0.071	1.16 ± 0.013	1.37 ± 0.071	1.69 ± 0.2	2.01 ± 0.27	2.24 ± 0.32	3.21 ± 0.43
MLKL (UniProt Q8NB16)	0.98 ± 0.044	0.962 ± 0.052	0.896 ± 0.062	0.908 ± 0.035	0.873 ± 0.047	0.874 ± 0.032	0.868 ± 0.045	0.837 ± 0.024
UniProt Q14444|Q14444-2	0.95 ± 0.057	0.994 ± 0.098	1.06 ± 0.07	1.01 ± 0.14	1.02 ± 0.088	1.11 ± 0.1	1.16 ± 0.057	1.13 ± 0.11
P62158 (UniProt P0DP23)	0.715 ± 0.11	0.763 ± 0.14	0.991 ± 0.17	1.12 ± 0.19	1.09 ± 0.21	1.15 ± 0.24	0.939 ± 0.14	1.14 ± 0.11
P86790|P86791 (UniProt P86791+P86790)	1.06 ± 0.015	1.06 ± 0.072	1.03 ± 0.063	0.99 ± 0.038	1.01 ± 0.068	0.948 ± 0.038	0.943 ± 0.029	0.924 ± 0.0097
UniProt Q16864|Q16864-2	0.906 ± 0.02	0.931 ± 0.05	1.032 ± 0.01	1.04 ± 0.067	0.999 ± 0.061	1.02 ± 0.034	0.992 ± 0.073	1.02 ± 0.027
UniProt Q7L5D6|Q7L5D6-2	1.03 ± 0.056	0.98 ± 0.091	0.94 ± 0.047	0.975 ± 0.11	0.963 ± 0.12	0.986 ± 0.1	0.868 ± 0.053	0.887 ± 0.12
UniProt Q8IX12|Q8IX12-2	0.993 ± 0.042	0.985 ± 0.027	1.004 ± 0.0041	0.996 ± 0.03	1.08 ± 0.056	1.12 ± 0.06	1.17 ± 0.077	1.14 ± 0.059
ASCC3 (UniProt Q8N3C0)	1 ± 0.066	1.09 ± 0.026	1.06 ± 0.032	1.16 ± 0.091	1.32 ± 0.17	1.38 ± 0.22	1.53 ± 0.26	1.73 ± 0.27
UniProt Q6WKZ4|Q6WKZ4-3	1.02 ± 0.049	0.951 ± 0.044	0.946 ± 0.05	0.921 ± 0.056	0.933 ± 0.058	0.901 ± 0.022	0.943 ± 0.057	0.89 ± 0.038
UniProt Q13325|Q13325-2	1.06 ± 0.044	1.05 ± 0.061	0.989 ± 0.057	0.978 ± 0.05	0.952 ± 0.086	0.927 ± 0.049	0.906 ± 0.077	0.888 ± 0.13
UniProt Q8IZ81|D6RBS5	1.12 ± 0.15	1.15 ± 0.2	0.932 ± 0.066	0.934 ± 0.069	0.944 ± 0.063	0.877 ± 0.048	0.958 ± 0.13	0.802 ± 0.051
UniProt Q12789|Q12789-3	1.08 ± 0.051	1.08 ± 0.093	1.1 ± 0.1	1.13 ± 0.09	1.13 ± 0.1	1.1 ± 0.077	1.1 ± 0.11	1.1 ± 0.11
UniProt P62879	0.978 ± 0.035	1.01 ± 0.064	0.917 ± 0.031	0.947 ± 0.074	0.924 ± 0.05	0.937 ± 0.054	0.913 ± 0.048	0.893 ± 0.09
UniProt P62277	0.945 ± 0.11	0.964 ± 0.11	1.03 ± 0.22	1.02 ± 0.3	0.802 ± 0.25	0.796 ± 0.27	0.626 ± 0.17	0.816 ± 0.29
UniProt Q63HQ0	0.923 ± 0.075	0.935 ± 0.056	0.951 ± 0.099	0.911 ± 0.13	1.02 ± 0.16	0.961 ± 0.12	0.952 ± 0.091	0.972 ± 0.11
UniProt P62195	1.03 ± 0.069	1.08 ± 0.12	1.04 ± 0.14	1.07 ± 0.17	1.06 ± 0.15	1.08 ± 0.19	1.06 ± 0.16	0.977 ± 0.15
UniProt P60891	1.03 ± 0.072	1.15 ± 0.18	1.18 ± 0.22	1.26 ± 0.25	1.29 ± 0.23	1.3 ± 0.28	1.28 ± 0.27	1.26 ± 0.23
